Our source for the inhibition values is ChEMBL document CHEMBL1961873, “Compounds: GSK PKIS; Assays: Nanosyn kinase panel” (2012).

The target in experiment [1] is Mitogen-activated protein kinase kinase kinase kinase 4 (Homo sapiens) (UniProt O95819). Particulars: at 1 µM.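 Also: reported figure is an averaged inhibition value.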
The target of experiment [2] is Dual specificity mitogen-activated protein kinase kinase 1 (Homo sapiens) (UniProt Q02750). Particulars: at 0.1 µM.
Experiment [3] has the same target. Particulars: at 1 µM.
Experiment [4] concerns the target Misshapen-like kinase 1 (Homo sapiens) (UniProt Q8N4C8). Particulars: at 0.1 µM.
Experiment [5] shares this target. To be noted: at 1 µM.
The target of experiment [6] is T1, Serine/threonine-protein kinase 4 (Homo sapiens) (UniProt Q13043).
T1 sequence (whole entry): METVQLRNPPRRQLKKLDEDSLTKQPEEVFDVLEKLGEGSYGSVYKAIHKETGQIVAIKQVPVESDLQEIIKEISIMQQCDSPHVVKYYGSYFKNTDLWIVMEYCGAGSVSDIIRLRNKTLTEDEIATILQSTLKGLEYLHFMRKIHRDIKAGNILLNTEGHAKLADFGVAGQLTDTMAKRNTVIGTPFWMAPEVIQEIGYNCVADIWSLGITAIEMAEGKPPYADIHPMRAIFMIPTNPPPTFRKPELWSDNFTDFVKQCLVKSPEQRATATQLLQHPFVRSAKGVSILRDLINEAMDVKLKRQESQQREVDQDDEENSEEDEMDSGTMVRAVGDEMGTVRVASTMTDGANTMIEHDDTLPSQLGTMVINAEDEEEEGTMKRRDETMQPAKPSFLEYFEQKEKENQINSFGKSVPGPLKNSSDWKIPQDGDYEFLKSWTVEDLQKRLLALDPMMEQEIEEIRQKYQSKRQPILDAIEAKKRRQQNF
To be noted: at 0.1 µM.

In experiment [7] the target is T1, Serine/threonine-protein kinase 4 (Homo sapiens). Particulars: at 1 µM.
Experiment [8] has as its target T2, Serine/threonine-protein kinase 3 (Homo sapiens) (UniProt Q13188).
T2 sequence (whole entry): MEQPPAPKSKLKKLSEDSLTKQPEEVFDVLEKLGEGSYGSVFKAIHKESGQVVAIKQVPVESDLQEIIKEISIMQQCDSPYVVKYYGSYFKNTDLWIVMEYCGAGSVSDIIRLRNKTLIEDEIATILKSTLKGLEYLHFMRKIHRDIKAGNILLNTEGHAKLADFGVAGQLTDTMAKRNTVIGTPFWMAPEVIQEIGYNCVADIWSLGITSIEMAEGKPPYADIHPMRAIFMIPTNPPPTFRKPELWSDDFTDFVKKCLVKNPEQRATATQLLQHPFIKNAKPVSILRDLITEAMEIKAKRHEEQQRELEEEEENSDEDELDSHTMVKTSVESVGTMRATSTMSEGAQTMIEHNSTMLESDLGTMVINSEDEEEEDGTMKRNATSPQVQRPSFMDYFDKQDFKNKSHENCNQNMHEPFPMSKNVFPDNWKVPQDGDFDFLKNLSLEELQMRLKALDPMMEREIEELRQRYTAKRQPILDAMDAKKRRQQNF
To be noted: at 0.1 µM.

For experiment [9], the target named is T2, Serine/threonine-protein kinase 3 (Homo sapiens). To be noted: at 1 µM.
The target in experiment [10] is Serine/threonine-protein kinase 26 (Homo sapiens) (UniProt Q9P289). Particulars: at 0.1 µM.
Serine/threonine-protein kinase 26 (Homo sapiens), sequence (Q9P289 2-416 limits assumed): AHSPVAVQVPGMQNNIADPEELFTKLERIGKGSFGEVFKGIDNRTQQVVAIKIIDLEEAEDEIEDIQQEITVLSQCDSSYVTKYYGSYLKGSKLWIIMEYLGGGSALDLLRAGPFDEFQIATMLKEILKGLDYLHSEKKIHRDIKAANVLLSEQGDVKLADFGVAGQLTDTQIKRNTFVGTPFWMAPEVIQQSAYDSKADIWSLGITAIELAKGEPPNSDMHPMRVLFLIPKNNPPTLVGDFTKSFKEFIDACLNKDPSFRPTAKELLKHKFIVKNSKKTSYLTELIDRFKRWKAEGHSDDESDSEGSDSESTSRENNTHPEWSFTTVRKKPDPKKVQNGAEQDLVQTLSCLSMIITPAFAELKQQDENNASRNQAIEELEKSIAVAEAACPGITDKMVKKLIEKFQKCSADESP

Mitogen-activated protein kinase kinase kinase kinase 4 (Homo sapiens), sequence (O95819 2-1239 limits assumed): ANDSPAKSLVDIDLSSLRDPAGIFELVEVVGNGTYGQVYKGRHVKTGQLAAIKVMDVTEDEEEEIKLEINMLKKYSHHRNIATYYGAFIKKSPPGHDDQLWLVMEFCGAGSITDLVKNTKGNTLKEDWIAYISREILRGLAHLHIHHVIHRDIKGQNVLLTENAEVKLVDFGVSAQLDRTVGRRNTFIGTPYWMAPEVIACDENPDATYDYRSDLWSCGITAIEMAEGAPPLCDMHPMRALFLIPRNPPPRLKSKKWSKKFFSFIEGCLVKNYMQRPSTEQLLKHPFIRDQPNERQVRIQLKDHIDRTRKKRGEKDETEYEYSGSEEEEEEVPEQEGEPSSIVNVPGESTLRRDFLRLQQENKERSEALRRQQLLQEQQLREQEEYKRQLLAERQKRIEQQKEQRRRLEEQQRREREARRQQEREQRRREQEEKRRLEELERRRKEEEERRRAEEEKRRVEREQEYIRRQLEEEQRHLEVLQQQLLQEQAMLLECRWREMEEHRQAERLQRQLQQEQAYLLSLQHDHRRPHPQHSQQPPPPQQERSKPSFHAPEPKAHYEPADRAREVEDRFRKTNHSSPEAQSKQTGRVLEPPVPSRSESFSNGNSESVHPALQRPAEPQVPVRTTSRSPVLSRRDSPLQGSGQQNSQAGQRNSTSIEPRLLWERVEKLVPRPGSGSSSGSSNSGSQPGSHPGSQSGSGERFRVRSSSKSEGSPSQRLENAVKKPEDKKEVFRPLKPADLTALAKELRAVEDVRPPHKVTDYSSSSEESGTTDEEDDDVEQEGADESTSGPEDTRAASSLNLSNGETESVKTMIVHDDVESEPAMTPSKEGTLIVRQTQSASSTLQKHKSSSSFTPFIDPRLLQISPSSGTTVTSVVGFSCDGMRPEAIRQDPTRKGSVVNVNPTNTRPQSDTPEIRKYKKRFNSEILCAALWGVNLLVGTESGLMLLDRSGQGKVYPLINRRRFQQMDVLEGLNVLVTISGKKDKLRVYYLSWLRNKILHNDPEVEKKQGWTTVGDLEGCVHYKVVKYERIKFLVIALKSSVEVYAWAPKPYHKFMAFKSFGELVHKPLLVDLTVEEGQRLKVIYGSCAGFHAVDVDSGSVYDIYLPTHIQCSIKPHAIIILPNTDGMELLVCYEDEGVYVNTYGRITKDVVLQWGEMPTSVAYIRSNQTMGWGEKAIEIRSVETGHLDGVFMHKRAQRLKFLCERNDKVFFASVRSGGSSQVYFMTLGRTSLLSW
Misshapen-like kinase 1 (Homo sapiens), sequence (Q8N4C8 whole entry, looked up): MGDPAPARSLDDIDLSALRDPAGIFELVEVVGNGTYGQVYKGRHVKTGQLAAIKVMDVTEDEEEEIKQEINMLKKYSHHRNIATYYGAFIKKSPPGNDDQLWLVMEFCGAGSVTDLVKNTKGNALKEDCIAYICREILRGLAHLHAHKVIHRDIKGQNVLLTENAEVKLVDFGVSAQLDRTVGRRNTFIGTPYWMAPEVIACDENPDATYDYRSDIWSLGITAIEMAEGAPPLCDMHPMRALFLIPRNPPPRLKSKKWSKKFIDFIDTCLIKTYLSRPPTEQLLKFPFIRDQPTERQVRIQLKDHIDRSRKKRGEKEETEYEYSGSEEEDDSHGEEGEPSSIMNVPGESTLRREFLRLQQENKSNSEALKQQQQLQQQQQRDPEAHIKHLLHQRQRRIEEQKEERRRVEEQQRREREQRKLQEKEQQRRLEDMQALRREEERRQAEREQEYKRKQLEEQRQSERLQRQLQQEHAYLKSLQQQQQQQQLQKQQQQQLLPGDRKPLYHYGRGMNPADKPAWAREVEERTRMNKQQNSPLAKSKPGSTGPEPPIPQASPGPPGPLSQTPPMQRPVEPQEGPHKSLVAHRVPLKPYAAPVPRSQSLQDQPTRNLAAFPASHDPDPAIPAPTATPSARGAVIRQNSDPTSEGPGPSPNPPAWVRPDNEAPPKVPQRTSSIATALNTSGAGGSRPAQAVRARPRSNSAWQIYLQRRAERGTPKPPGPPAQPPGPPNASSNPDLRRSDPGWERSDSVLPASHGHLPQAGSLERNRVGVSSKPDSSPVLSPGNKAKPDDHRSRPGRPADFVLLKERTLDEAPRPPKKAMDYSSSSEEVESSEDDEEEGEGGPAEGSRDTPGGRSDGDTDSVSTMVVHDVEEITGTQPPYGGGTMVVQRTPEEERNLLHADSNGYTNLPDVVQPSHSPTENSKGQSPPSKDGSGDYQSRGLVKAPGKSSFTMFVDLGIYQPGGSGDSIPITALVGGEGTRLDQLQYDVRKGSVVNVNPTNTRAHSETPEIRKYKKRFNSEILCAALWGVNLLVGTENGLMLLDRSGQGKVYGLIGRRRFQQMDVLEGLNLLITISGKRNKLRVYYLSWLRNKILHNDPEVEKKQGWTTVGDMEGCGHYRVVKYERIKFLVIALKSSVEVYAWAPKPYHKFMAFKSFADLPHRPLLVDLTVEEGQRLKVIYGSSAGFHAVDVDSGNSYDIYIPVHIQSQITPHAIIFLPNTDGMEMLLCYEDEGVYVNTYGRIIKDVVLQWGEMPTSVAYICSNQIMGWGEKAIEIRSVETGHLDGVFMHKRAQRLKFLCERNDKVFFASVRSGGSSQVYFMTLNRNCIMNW
Dual specificity mitogen-activated protein kinase kinase 1 (Homo sapiens), sequence (Q02750 whole entry): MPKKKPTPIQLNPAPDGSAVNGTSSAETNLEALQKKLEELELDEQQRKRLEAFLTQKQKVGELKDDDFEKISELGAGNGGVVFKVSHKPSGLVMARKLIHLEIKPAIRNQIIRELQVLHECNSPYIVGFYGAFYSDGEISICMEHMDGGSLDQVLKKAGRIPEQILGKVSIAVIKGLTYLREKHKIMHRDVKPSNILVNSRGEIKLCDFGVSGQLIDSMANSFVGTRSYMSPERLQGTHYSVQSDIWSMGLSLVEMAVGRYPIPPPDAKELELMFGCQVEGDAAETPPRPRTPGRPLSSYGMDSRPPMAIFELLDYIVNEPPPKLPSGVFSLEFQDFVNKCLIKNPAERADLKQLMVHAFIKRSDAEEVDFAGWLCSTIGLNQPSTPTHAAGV

Consider `Nc1ncnc2occ(-c3ccc(NC(=O)Nc4cc(C(F)(F)F)cc(C(F)(F)F)c4)cc3)c12`, for which the inhibition in experiment [1] is 5.19%; in experiment [2], 0.93%; in experiment [3] it was 3.12%; in [4] it was 5.87%; in experiment [5], -1.47%; in experiment [6], 3.59%. Moreover, the inhibition in experiment [7] was 6.92%; in experiment [8], 4.8%; in [9], 5.55%; in experiment [10], -0.71%.

On to `COc1cc2ncn(-c3cc(OCc4ccccc4Cl)c(C(N)=O)s3)c2cc1OC`, for which the inhibition was determined as 56.6% in experiment [1]; 2.14% in experiment [2]; 2.16% in experiment [3]; 10.9% in experiment [4]; 51% in experiment [5]; 7.11% in experiment [6]. Also, the inhibition was determined as 46.2% in experiment [7], 6.18% in experiment [8], 42.4% in experiment [9] and 0.45% in experiment [10].

For the compound `CCn1c(-c2nonc2N)nc2cncc(C(=O)N3CCNCC3)c21`, the inhibition was determined as 4.49% in experiment [1]; 5.61% in experiment [2]; 4.93% in experiment [3]; 5.47% in [4]; 6.02% in [5]; 3.69% in experiment [6]. The inhibition is 5.39% in experiment [7], 8.73% in experiment [8], 8.25% in [9] and -0.22% in experiment [10].

Regarding `CCn1c(-c2nonc2N)nc2cnc(Oc3cccc(NC(=O)c4ccc(OCCN5CCOCC5)cc4)c3)cc21`, the inhibition in experiment [1] is 13.2%; in experiment [2] it was 3.5%; in experiment [3], 3.8%; in experiment [4], 6.17%; in experiment [5], 12.5%; in [6], 2.14%. For the same compound, the inhibition in experiment [7] is 3.43%; in experiment [8], 2.3%; in experiment [9], 3.84%; in experiment [10], -1.24%.

As to `Cc1nn(C)c2cc(N(C)c3ccnc(Nc4cccc(S(N)(=O)=O)c4)n3)ccc12`, the inhibition in [1] came to 84.1%; in experiment [2] it was 3.83%; in [3], 4.09%; in experiment [4] it was 44.2%; in experiment [5], 83.8%; in [6], 1.85%. Besides, the inhibition in experiment [7] was 3.69%; in experiment [8], 1.21%; in experiment [9] it was 3.34%; in [10], -0.82%.

For the compound `CCn1c(-c2nonc2N)nc2ccncc21`, the inhibition in experiment [1] stood at 3.87%; in [2], 2.48%; in experiment [3], 1.41%; in [4], 3.12%; in experiment [5], 3.29%; in experiment [6], 2.91%. Moreover, the inhibition in experiment [7] amounted to 1.83%; in experiment [8], 3.05%; in [9], 1.74%; in [10] it was 1.67%.

Regarding `COc1ccccc1Nc1ncc(-c2ccccc2)o1`, the inhibition came out at 26.2% in [1]; 4.67% in [2]; 3.89% in [3]; 6.62% in experiment [4]; 17.3% in [5]; 3.93% in experiment [6]. In addition, the inhibition in experiment [7] was 5.16%; in experiment [8], 6.13%; in experiment [9] it was 7.36%; in [10] it was -1.34%.

As for `Nc1ncnc2occ(-c3ccc(NC(=O)Nc4cccc(C(F)(F)F)c4)cc3)c12`, the inhibition in experiment [1] was 12.3%; in experiment [2], 4.53%; in experiment [3] it was 4.91%; in experiment [4], 3.8%; in experiment [5], 8.17%; in experiment [6], 5.73%. Besides, the inhibition in [7] is 15.6%; in experiment [8] it was 5.7%; in [9], 13.3%; in experiment [10] it was -2.6%.

As to `COc1ccc(-c2coc3ncnc(N)c23)cc1`, the inhibition was 10.2% in [1]; 5.34% in [2]; 5.29% in experiment [3]; 12.5% in experiment [4]; 8.75% in experiment [5]; 7.11% in [6]. The inhibition in experiment [7] is 8.23%; in [8] it was 6.08%; in experiment [9], 6.94%; in experiment [10] it was -0.2%.

Consider `NC(=O)c1ccc(-c2nc(-c3ccccn3)c(-c3ccc4c(c3)OCO4)[nH]2)cc1`, for which the inhibition in experiment [1] turned out to be 5.75%; in experiment [2], 3.95%; in experiment [3], 3.52%; in experiment [4], 2.63%; in [5], 7.53%; in [6], 3.9%. Moreover, the inhibition was 3.51% in experiment [7], 4.2% in experiment [8], 3.42% in [9] and -0.92% in experiment [10].

Regarding `Cc1ccc(C(=O)NC2CCCCC2)cc1-c1ccc(C(=O)NCC2CC2)cc1`, the inhibition was 0.87% in experiment [1]; 4.37% in [2]; 4.68% in [3]; 4.93% in [4]; 1.64% in experiment [5]; 5.76% in [6]. The inhibition came out at 4.46% in experiment [7], 6.92% in [8], 4.05% in experiment [9] and 1.41% in [10].

For the compound `NCc1ccc(-c2nc(-c3ccc(Cl)c(O)c3)c(-c3ccncc3)[nH]2)cc1`, the inhibition in [1] stood at 17.2%; in experiment [2], 0.8%; in experiment [3], 2.23%; in experiment [4] it was 4.99%; in experiment [5], 14.1%; in [6], 0.18%. The inhibition in experiment [7] is 0.25%; in [8] it was -1%; in [9] it was -1.23%; in experiment [10] it was 0.12%.

Regarding `COc1ccc(-c2nn3ncccc3c2-c2ccnc(Nc3ccc(Cl)c(C(F)(F)F)c3)n2)cc1`, the inhibition worked out at 14.7% in experiment [1]; 2.33% in experiment [2]; 1.56% in [3]; 3.94% in experiment [4]; 10.2% in experiment [5]; 1.84% in experiment [6]. Further, the inhibition in experiment [7] is 5.36%; in experiment [8], 2.73%; in [9] it was 6.97%; in [10], 0.59%.

For `CCn1c(-c2nonc2N)nc2c(C#CC(C)(C)O)nc(CN3CCCC3)cc21`, the inhibition is 1.37% in [1]; 0.73% in [2]; -0.46% in experiment [3]; 2.4% in experiment [4]; 0.35% in experiment [5]; -1.15% in experiment [6]. Besides, the inhibition in experiment [7] is 0.25%; in experiment [8] it was -2.44%; in experiment [9], -2.27%; in experiment [10], -0.36%.

As to `CNC(=O)c1cncc(/C=C/c2c(Cl)cccc2Cl)c1`, the inhibition is 23% in experiment [1]; 1.66% in experiment [2]; 1.76% in experiment [3]; 7.96% in experiment [4]; 19.3% in experiment [5]; 3.04% in [6]. For the same compound, the inhibition in experiment [7] was 7.53%; in experiment [8], 4.32%; in experiment [9] it was 8.47%; in [10], -1.2%.

With `COc1ccc(COc2ccc(Cc3cnc(N)nc3N)cc2OC)cc1`, the inhibition in [1] is 6.03%; in experiment [2] it was 1.66%; in [3] it was 0.97%; in [4], 0.71%; in [5] it was 4.81%; in experiment [6], 4.51%. Besides, the inhibition in [7] was determined as 4.23%; in [8], 3.88%; in experiment [9], 3.04%; in experiment [10] it was 3.22%.
